Assay results as given in PMC5540273 (PLoS ONE, 2017).

Legend:
Settings in all cases: concentration: 1 μM, replicates: in singlicate; n = 1
[1] = test system: PIKFYVE
[2] = test system: PIM1
[3] = test system: PIM2
[4] = test system: PIM3
[5] = test system: PIP5K1A
[6] = test system: PIP5K1C
[7] = test system: PIP5K2B
[8] = test system: T1, PIP5K2C
T1 construct: gene PIP4K2C

[9] = test system: T2, PKAC-alpha
T2 construct: gene PRKACA

[10] = test system: T3, PKAC-beta
T3 construct: gene PRKACB

[11] = test system: PKMYT1
[12] = test system: PKN1
[13] = test system: PKN2
[14] = test system: PLK1
[15] = test system: PLK2
[16] = test system: PLK3
[17] = test system: PLK4
[18] = test system: PRKCD
[19] = test system: PRKCE
[20] = test system: PRKCH
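Further: KINOMEscan kinase panel screen.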

SMILES: NS(=O)(=O)c1cccc(-c2ccc3nccc(-c4cccc(S(N)(=O)=O)c4)c3c2)c1 [GW867253]
- %Inh [1]: 21%
- %Inh [2]: 3%
- %Inh [3]: 0%
- %Inh [4]: 9%
- %Inh [5]: 21%
- %Inh [6]: 0%
- %Inh [7]: 0%
- %Inh [8]: 41%
- %Inh [9]: 0%
- %Inh [10]: 0%
- %Inh [11]: 3%
- %Inh [12]: 0%
- %Inh [13]: 11%
- %Inh [14]: 24%
- %Inh [15]: 19%
- %Inh [16]: 30%
- %Inh [17]: 14%
- %Inh [18]: 23%
- %Inh [19]: 18%
- %Inh [20]: 0%

SMILES: Cc1nnc(-c2ccc(C)c(-c3ccc(C(=O)Nc4ccc(NS(C)(=O)=O)cc4)cc3)c2)o1 [GW702865]
- %Inh [1]: 4%
- %Inh [2]: 0%
- %Inh [3]: 0%
- %Inh [4]: 0%
- %Inh [5]: 52%
- %Inh [6]: 26%
- %Inh [7]: 17%
- %Inh [8]: 18%
- %Inh [9]: 0%
- %Inh [10]: 0%
- %Inh [11]: 0%
- %Inh [12]: 28%
- %Inh [13]: 15%
- %Inh [14]: 0%
- %Inh [15]: 0%
- %Inh [16]: 7%
- %Inh [17]: 6%
- %Inh [18]: 0%
- %Inh [19]: 0%
- %Inh [20]: 0%

SMILES: Cc1c(Cn2c(C)nn3c(=O)cc(N4CCOC(C)C4)nc23)cccc1C(F)(F)F (stereo not drawn) [GSK2344444]
- %Inh [1]: 46%
- %Inh [2]: 11%
- %Inh [3]: 0%
- %Inh [4]: 0%
- %Inh [5]: 0%
- %Inh [6]: 0%
- %Inh [7]: 0%
- %Inh [8]: 0%
- %Inh [9]: 4%
- %Inh [10]: 17%
- %Inh [11]: 0%
- %Inh [12]: 0%
- %Inh [13]: 0%
- %Inh [14]: 0%
- %Inh [15]: 0%
- %Inh [16]: 0%
- %Inh [17]: 0%
- %Inh [18]: 0%
- %Inh [19]: 0%
- %Inh [20]: 0%

SMILES: Fc1ccc(-c2nn3c(OCC(F)(F)F)cccc3c2-c2ccncc2)cc1 [GW514784]
- %Inh [1]: 51%
- %Inh [2]: 0%
- %Inh [3]: 0%
- %Inh [4]: 0%
- %Inh [5]: 50%
- %Inh [6]: 69%
- %Inh [7]: 18%
- %Inh [8]: 32%
- %Inh [9]: 6%
- %Inh [10]: 32%
- %Inh [11]: 0%
- %Inh [12]: 0%
- %Inh [13]: 0%
- %Inh [14]: 0%
- %Inh [15]: 0%
- %Inh [16]: 0%
- %Inh [17]: 0%
- %Inh [18]: 0%
- %Inh [19]: 14%
- %Inh [20]: 13%

SMILES: O=c1cc(N2CCOCC2)nc2n(Cc3cccc(Cl)c3Cl)c(C3CC3)nn12 [GSK2358994]
- %Inh [1]: 0%
- %Inh [2]: 0%
- %Inh [3]: 22%
- %Inh [4]: 0%
- %Inh [5]: 0%
- %Inh [6]: 0%
- %Inh [7]: 0%
- %Inh [8]: 0%
- %Inh [9]: 25%
- %Inh [10]: 5%
- %Inh [11]: 0%
- %Inh [12]: 2%
- %Inh [13]: 0%
- %Inh [14]: 0%
- %Inh [15]: 0%
- %Inh [16]: 16%
- %Inh [17]: 9%
- %Inh [18]: 0%
- %Inh [19]: 33%
- %Inh [20]: 0%

SMILES: Cc1cccc(-c2nc(Nc3ccc4ncsc4c3)c3ccccc3n2)n1 [GW867588]
- %Inh [1]: 54%
- %Inh [2]: 9%
- %Inh [3]: 0%
- %Inh [4]: 16%
- %Inh [5]: 27%
- %Inh [6]: 4%
- %Inh [7]: 0%
- %Inh [8]: 18%
- %Inh [9]: 11%
- %Inh [10]: 21%
- %Inh [11]: 9%
- %Inh [12]: 14%
- %Inh [13]: 0%
- %Inh [14]: 12%
- %Inh [15]: 19%
- %Inh [16]: 16%
- %Inh [17]: 14%
- %Inh [18]: 7%
- %Inh [19]: 27%
- %Inh [20]: 0%

SMILES: O=C1Cc2cc(Nc3nc(NCc4cccc(S(=O)(=O)C(F)(F)F)c4)ncc3C(F)(F)F)ccc2N1
- %Inh [1]: 6%
- %Inh [2]: 100%
- %Inh [3]: 0%
- %Inh [4]: 6%
- %Inh [5]: 13%
- %Inh [6]: 3%
- %Inh [7]: 20%
- %Inh [8]: 0%
- %Inh [9]: 0%
- %Inh [10]: 7%
- %Inh [11]: 17%
- %Inh [12]: 0%
- %Inh [13]: 0%
- %Inh [14]: 0%
- %Inh [15]: 5%
- %Inh [16]: 1%
- %Inh [17]: 4%
- %Inh [18]: 17%
- %Inh [19]: 23%
- %Inh [20]: 0%

SMILES: NS(=O)(=O)CCc1cccc(Nc2nccc(-c3c(-c4cccc(NC(=O)c5c(F)cccc5F)c4)nn4ccccc34)n2)c1 [GSK336735]
- %Inh [1]: 0%
- %Inh [2]: 0%
- %Inh [3]: 0%
- %Inh [4]: 0%
- %Inh [5]: 0%
- %Inh [6]: 36%
- %Inh [7]: 0%
- %Inh [8]: 17%
- %Inh [9]: 38%
- %Inh [10]: 37%
- %Inh [11]: 0%
- %Inh [12]: 0%
- %Inh [13]: 0%
- %Inh [14]: 0%
- %Inh [15]: 25%
- %Inh [16]: 48%
- %Inh [17]: 12%
- %Inh [18]: 40%
- %Inh [19]: 0%
- %Inh [20]: 32%

SMILES: Cc1ccc(C(=O)NCC(N)=O)cc1-n1c(C)cc(OCc2ccc(F)cc2F)c(Br)c1=O
- %Inh [1]: 20%
- %Inh [2]: 23%
- %Inh [3]: 19%
- %Inh [4]: 17%
- %Inh [5]: 14%
- %Inh [6]: 46%
- %Inh [7]: 0%
- %Inh [8]: 31%
- %Inh [9]: 7%
- %Inh [10]: 0%
- %Inh [11]: 22%
- %Inh [12]: 6%
- %Inh [13]: 0%
- %Inh [14]: 0%
- %Inh [15]: 0%
- %Inh [16]: 0%
- %Inh [17]: 0%
- %Inh [18]: 33%
- %Inh [19]: 2%
- %Inh [20]: 1%

SMILES: Cl.Oc1cccc(Nc2ccnc3cc(-c4ccncc4)ccc23)c1 [GW494601]
- %Inh [1]: 44%
- %Inh [2]: 28%
- %Inh [3]: 0%
- %Inh [4]: 0%
- %Inh [5]: 35%
- %Inh [6]: 75%
- %Inh [7]: 9%
- %Inh [8]: 85%
- %Inh [9]: 0%
- %Inh [10]: 0%
- %Inh [11]: 63%
- %Inh [12]: 0%
- %Inh [13]: 0%
- %Inh [14]: 30%
- %Inh [15]: 0%
- %Inh [16]: 0%
- %Inh [17]: 25%
- %Inh [18]: 0%
- %Inh [19]: 7%
- %Inh [20]: 0%

SMILES: O=C(Nc1n[nH]c2cc(-c3cccc(F)c3)ccc12)C1CC1 [SB-735464]
- %Inh [1]: 0%
- %Inh [2]: 2%
- %Inh [3]: 0%
- %Inh [4]: 4%
- %Inh [5]: 37%
- %Inh [6]: 18%
- %Inh [7]: 5%
- %Inh [8]: 11%
- %Inh [9]: 3%
- %Inh [10]: 6%
- %Inh [11]: 1%
- %Inh [12]: 7%
- %Inh [13]: 17%
- %Inh [14]: 0%
- %Inh [15]: 37%
- %Inh [16]: 13%
- %Inh [17]: 4%
- %Inh [18]: 0%
- %Inh [19]: 34%
- %Inh [20]: 8%

SMILES: COc1ccc(Nc2nccc(N3CCC(NC(=O)Nc4cccc(C(C)=O)c4)C3)n2)cc1 (stereo not drawn) [GSK1379731]
- %Inh [1]: 0%
- %Inh [2]: 0%
- %Inh [3]: 0%
- %Inh [4]: 0%
- %Inh [5]: 0%
- %Inh [6]: 24%
- %Inh [7]: 12%
- %Inh [8]: 3%
- %Inh [9]: 2%
- %Inh [10]: 0%
- %Inh [11]: 0%
- %Inh [12]: 3%
- %Inh [13]: 0%
- %Inh [14]: 7%
- %Inh [15]: 0%
- %Inh [16]: 0%
- %Inh [17]: 0%
- %Inh [18]: 0%
- %Inh [19]: 0%
- %Inh [20]: 0%

SMILES: CC(C)(C)n1cnc2c(N)ncnc21 [SKF-97359]
- %Inh [1]: 51%
- %Inh [2]: 0%
- %Inh [3]: 0%
- %Inh [4]: 0%
- %Inh [5]: 32%
- %Inh [6]: 51%
- %Inh [7]: 24%
- %Inh [8]: 34%
- %Inh [9]: 0%
- %Inh [10]: 20%
- %Inh [11]: 0%
- %Inh [12]: 0%
- %Inh [13]: 0%
- %Inh [14]: 0%
- %Inh [15]: 0%
- %Inh [16]: 0%
- %Inh [17]: 0%
- %Inh [18]: 1%
- %Inh [19]: 0%
- %Inh [20]: 0%

SMILES: CN1c2ccc(CNc3ccc(F)cc3)cc2-c2c(cnn2C)S1(=O)=O
- %Inh [1]: 17%
- %Inh [2]: 0%
- %Inh [3]: 14%
- %Inh [4]: 5%
- %Inh [5]: 5%
- %Inh [6]: 23%
- %Inh [7]: 0%
- %Inh [8]: 24%
- %Inh [9]: 5%
- %Inh [10]: 0%
- %Inh [11]: 0%
- %Inh [12]: 0%
- %Inh [13]: 0%
- %Inh [14]: 11%
- %Inh [15]: 15%
- %Inh [16]: 11%
- %Inh [17]: 0%
- %Inh [18]: 0%
- %Inh [19]: 5%
- %Inh [20]: 0%

SMILES: Cc1cn2c(=O)cc(N3CCOCC3)nc2n1Cc1cccc(Cl)c1Cl [GSK2334006]
- %Inh [1]: 50%
- %Inh [2]: 10%
- %Inh [3]: 0%
- %Inh [4]: 0%
- %Inh [5]: 0%
- %Inh [6]: 30%
- %Inh [7]: 0%
- %Inh [8]: 10%
- %Inh [9]: 3%
- %Inh [10]: 29%
- %Inh [11]: 12%
- %Inh [12]: 33%
- %Inh [13]: 0%
- %Inh [14]: 24%
- %Inh [15]: 0%
- %Inh [16]: 0%
- %Inh [17]: 0%
- %Inh [18]: 0%
- %Inh [19]: 13%
- %Inh [20]: 28%
